Screening data: PubChem, several laboratories
Peg3 promoter – reduces Peg3 promoter-driven luciferase expression in HeLa; HeLa PEG-Prom luciferase reporter, luminescence, overnight; inhibition, % at 20 µM; hit rate 1.7% among 360,000; AID 588405;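 active = inhibition of at least 50% at 20 µM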
Mdm2 MdmX PPI – human Mdm2/MdmX binding inhibition; O15151+Q00987; SaOS-2 split-luciferase Mdm2/MdmX complementation, luminescence; inhibition, % at 8 µM; hit rate 3% among 330,000; AID 485346;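 active = inhibition of at least 50% at 8 µM in the primary screen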
Target sequence (O15151 whole entry, looked up): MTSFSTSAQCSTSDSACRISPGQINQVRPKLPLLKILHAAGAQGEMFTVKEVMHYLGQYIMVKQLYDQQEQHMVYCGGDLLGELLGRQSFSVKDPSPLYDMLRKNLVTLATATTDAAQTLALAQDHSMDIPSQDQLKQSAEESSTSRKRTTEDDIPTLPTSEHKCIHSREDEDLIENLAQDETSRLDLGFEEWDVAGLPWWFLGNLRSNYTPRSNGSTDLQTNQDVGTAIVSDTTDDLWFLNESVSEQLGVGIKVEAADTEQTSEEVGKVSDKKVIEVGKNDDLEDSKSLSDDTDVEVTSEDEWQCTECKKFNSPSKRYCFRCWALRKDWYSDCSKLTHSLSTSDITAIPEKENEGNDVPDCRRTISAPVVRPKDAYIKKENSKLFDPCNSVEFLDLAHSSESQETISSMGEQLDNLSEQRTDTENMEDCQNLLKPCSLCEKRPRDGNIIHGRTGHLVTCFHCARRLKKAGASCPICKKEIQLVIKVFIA
Target sequence (Q00987 whole entry, looked up): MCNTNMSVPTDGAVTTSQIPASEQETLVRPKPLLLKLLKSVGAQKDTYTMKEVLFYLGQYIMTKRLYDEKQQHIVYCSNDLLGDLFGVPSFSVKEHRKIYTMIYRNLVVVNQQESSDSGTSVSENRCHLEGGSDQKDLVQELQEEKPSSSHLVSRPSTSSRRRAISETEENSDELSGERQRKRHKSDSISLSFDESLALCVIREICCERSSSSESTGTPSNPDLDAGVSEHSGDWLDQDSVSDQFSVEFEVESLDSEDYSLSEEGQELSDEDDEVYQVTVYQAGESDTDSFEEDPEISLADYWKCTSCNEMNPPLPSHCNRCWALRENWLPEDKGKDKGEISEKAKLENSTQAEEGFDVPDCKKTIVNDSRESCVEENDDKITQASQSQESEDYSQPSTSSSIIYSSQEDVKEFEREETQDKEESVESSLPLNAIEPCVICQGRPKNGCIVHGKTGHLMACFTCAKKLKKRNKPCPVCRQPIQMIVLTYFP
KKLEB cytotox – CF airway cell cytotoxicity counter-screen; KKLEB CF airway cells viability, ATPlite luminescence, overnight; stronger effect = lower value; cells stimulated with P. aeruginosa culture filtrate; activity change (cytotoxicity), % at 5 µM; hit rate 0.36% among 360,000;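 active = corrected activity change at or below -50% at 5 µM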
HIF-2a inh – blocks HIF-2a reporter activity; AID 624352; inhibition, % at 18.8 µM; 786-0 RCC cells HIF-2a reporter, luciferase luminescence, overnight; hit rate 0.72% among 360,000;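 active = inhibition of the luminescence signal of 40% or more relative to plate controls, in a single-dose primary screen at 18.75 µM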
CF NFkB block – blocks PAF-induced NF-kB reporter in cystic fibrosis cells. KKLEB NF-kB-GFP reporter, GFP fluorescence overnight. inhibition, % at 5 µM. hit rate 0.86% among 360,000;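 active = at least 50% inhibition at 5 µM, scaled per plate between neutral and stimulator controls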;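 note: PAF is a Pseudomonas aeruginosa culture filtrate used as stimulus; plate controls were PAF-stimulated DMSO wells for no effect and unstimulated DMSO wells for full effect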
ABHD5 PLIN5 PPI – blocks binding of human ABHD5 to perilipin-5; hit rate 0.78% among 360,000; Split G. princeps luciferase complementation, luminescence, 4 h; inhibition, % at 4 µM;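 active = inhibition above the mean inhibition across every tested compound plus 3 SD, cut at about 22% in these data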;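 note: 0% = DMSO only wells and the 100% control is not disclosed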
Mdm2 MdmX conf – confirmation of human Mdm2/MdmX interaction inhibitors; Mdm2-MdmX binding, luminescent assay; hit rate 55% among 10,000; inhibition, % at 8 µM; AID 489028; shares compounds with Mdm2 MdmX PPI; in the data active = inhibition above about 40%
Full FLuc ctr – full-length luciferase inhibition in Mdm2/MdmX counter-screen; shares compounds with Mdm2 MdmX PPI; SaOS-2 full-length luciferase counterscreen, luminescence; inhibition, % at 8 µM; hit rate 77% among 6,200;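 active = mean inhibition at 8 µM reaching about 37%, which flags the compound as non-specific, limit read from the data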;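 note: p53-null SaOS-2 cells with luciferase driven by a doxycycline-inducible promoter; compound on cells about two nights before reading with doxycycline added after day one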
The depositor's hits bear a star; . = not tested or not shown. This is a sample that favours compounds with a hit; in the whole collection about 4.6% have one here.

SMILES | Peg3 promoter | Mdm2 MdmX PPI | KKLEB cytotox | HIF-2a inh | CF NFkB block | ABHD5 PLIN5 PPI | Mdm2 MdmX conf | Full FLuc ctr
Cc1cccc2c(C(=O)N3CCN(c4ccccc4)CC3)cc(-c3ccncc3)nc12 | -17 | 57* | -20 | -1 | 10 | -5 | 75* | 69*
COc1cc(C(=O)Nc2ccc3c(c2)nc(C)n3C)cc(OC)c1OC | -4 | 67* | -14 | -54 | -1 | 6 | 43* | 61*
Cc1cccc(/C=C2/Sc3ccc(C(=O)NCCCN4CCOCC4)cc3NC2=O)c1 | 65* | 53* | -5 | 13 | 16 | 7 | 2 | .
C=C(C)CNC(=S)NNC(=O)CCn1c2ccc(Cl)cc2c2cc(Cl)ccc21 | 30 | 54* | 4 | -25 | -32 | 10 | 18 | .
CCS(=O)(=O)c1nc2ccccc2n1Cc1ccccc1Cl | -27 | 69* | 0 | 12 | -2 | 0 | 35 | .
Cc1ccc(-c2cnc(C3CC3)o2)cc1S(=O)(=O)Nc1ccccc1 | 30 | 61* | 7 | 3 | 20 | -1 | 66* | 34
COC(=O)C1=C(C)NC(=O)CC1c1cc2c(cc1Br)OCO2 (configuration not stated) | 6 | 12 | -1 | 11 | -3 | 5 | . | .
O=[N+]([O-])c1ccccc1N(S(=O)(=O)c1ccccc1)S(=O)(=O)c1ccccc1 | 11 | . | -14 | 11 | 4 | -6 | . | .
CC(C)COc1ccc(C(=O)Nc2sc3c(c2C(=O)O)CC(C)(C)OC3)cc1 | 25 | 51* | 6 | 4 | -8 | -5 | 47* | 82*
Cc1cc(C)cc(CC(Cc2nc3ccccc3[nH]2)c2nc3ccccc3[nH]2)c1 (configuration not stated) | 39 | 91* | -18 | 7 | -4 | -1 | 24 | .
CCNC(=S)Nc1ccc(C)c(S(=O)(=O)Nc2ccccc2OC)c1 | 20 | -6 | -12 | 16 | -18 | 3 | . | .
Cc1ccc(NC(=O)c2cc3c(CO)cnc(C)c3oc2=Nc2cccc(C(N)=O)c2)cc1 | -3 | 78* | -6 | 12 | 11 | 3 | 64* | 48*
C[C@]12c3[nH]c4cc(-c5ccco5)ccc4c3CCN1C(=O)[C@@H](CC(=O)NCC13CC4CC(CC(C4)C1)C3)C[C@@H]2C(=O)N1CCCCC1 | 37 | 78* | -8 | -8 | 40 | 3 | 12 | .
Cc1nn(CC(=O)NCCCN2CCCCC2)c(=O)c2cc(-c3ccccc3)nn12 | 11 | 17 | 14 | -1 | -3 | 5 | . | .
Cc1cccnc1C(NC(=O)C1CCN(Cc2ccc(Oc3ccccc3)cc2)CC1)c1ccccc1 (configuration not stated) | 14 | . | -11 | 3 | 2 | 4 | . | .
CCOC(=O)N1CCN(S(=O)(=O)c2ccc(C(=O)NNc3nc4cc(C)cc(C)c4s3)cc2)CC1 | 46 | 79* | 11 | 13 | -5 | 5 | 46* | 47*
COc1ccc(C(=O)C(CCCCC(CN(C)C)C(=O)c2ccc(OC)cc2)CN(C)C)cc1 (configuration not stated) | 46 | 86* | 1 | 15 | 4 | 3 | 59* | 31
COc1ccc(Sc2ccc(-c3nc4cnccn4c3NC3CCCCC3)cc2OC)cc1 | 63* | 85* | -6 | 15 | 3 | -5 | -4 | .
Cc1ccsc1C(=O)N1CCC1(C)C(=O)NS(=O)(=O)c1ccc(Br)cc1 (configuration not stated) | 18 | . | 6 | 12 | 8 | 7 | . | .
COC(=O)c1[nH]c2c(c1C)C(=O)CC(c1cccc(OC)c1)C2 (configuration not stated) | 10 | 54* | 4 | 25 | 20 | -2 | 59* | 92*
CCN1CCN(Cc2ccc(NC(=O)c3ccc(C)c(NC(=O)C[C@@H]4NC(=O)[C@H](Cc5ccccc5)NC4=O)c3)cc2C(F)(F)F)CC1 | 10 | 10 | 0 | -8 | 47 | 8 | . | .
CN(C)NC1=CC(=[N+]2CCCC2)CC(C)(C)C1 | 16 | 2 | 5 | 11 | 14 | -4 | . | .
COc1cc(NC(=O)C2=C(N3CCOCC3)/C(=C\c3ccc(N(C)C)cc3)CCC2)cc(OC)c1OC | -2 | 60* | -21 | -82 | 45 | 14 | 47* | 87*
O=C1NCCc2onc(-c3ccc(Br)cc3)c21 | -106 | . | 7 | -155 | -20 | 17 | . | .
CCCN(CC1CC1)C(=S)NC(=O)c1ccccc1C | -7 | . | 12 | 7 | -19 | 1 | . | .
SMILES | Peg3 promoter | Mdm2 MdmX PPI | KKLEB cytotox | HIF-2a inh | CF NFkB block | ABHD5 PLIN5 PPI | Mdm2 MdmX conf | Full FLuc ctr
CCOC(=O)c1c(-c2ccc(C)o2)csc1NC(=O)CN1CCOCC1 | 12 | 19 | -12 | 31 | 20 | 5 | . | .
Cc1ccc(NC(=S)NNC(=S)Nc2ccc(C)cc2C)cc1 | -11 | 71* | 2 | -60 | 57* | -25 | 52* | 94*
CC(Oc1cc2oc(=O)cc(-c3ccccc3)c2cc1Cl)C(=O)NCC1CCC(C(=O)O)CC1 (configuration not stated) | 4 | -1 | 4 | 3 | 12 | 7 | . | .
Cc1oc2c(C)c3oc(=O)c(CCC(=O)N[C@@H](CC(C)C)C(=O)O)c(C)c3cc2c1C | 6 | 15 | 6 | 11 | 7 | 0 | . | .
Nc1nc(N)c2cc(S(=O)(=O)c3cccc(C(F)(F)F)c3)ccc2n1 | 22 | . | -19 | 29 | 27 | 1 | . | .
COc1ccc(N2C(=O)CC(Cc3ccccc3)C2=O)cc1 (configuration not stated) | -6 | 10 | -6 | 2 | 5 | -4 | . | .
COc1ccc(-c2cc(C)no2)cc1S(=O)(=O)NCC1CCN(Cc2cc(C)ccc2C)CC1 | 18 | 61* | -17 | 6 | 16 | 2 | 22 | .
Cc1cccc(N2CCN(C(=O)c3ccccc3SCC(=O)N3CCCC3)CC2)c1C | -9 | -11 | 1 | -10 | -4 | 13 | . | .
Cc1cc(C(=O)COC(=O)c2cccnc2Cl)c(C)n1CC1CCCO1 (configuration not stated) | 48 | 79* | -18 | -13 | -4 | -1 | 82* | 97*
Cc1ccc(C)c2sc(N3CCN(C(=O)c4ccc([N+](=O)[O-])o4)CC3)nc12 | 19 | 90* | -8 | 31 | -13 | -2 | 51* | 55*
COc1ccc(-c2csc3nc(C)nc(N4CCCCC4)c23)cc1OC | -1 | 65* | -4 | -7 | -23 | -2 | 32 | .
CN[C@H]1CCc2cc(OC)c(OC)c(OC)c2-c2ccc(OC)c(=O)cc21 | -55 | 68* | 18 | 19 | 46 | -4 | 56* | 104*
